Compounds with a hit are over-represented: about 21% of the library has one in this group of screens.
HCMV inh: blocks human cytomegalovirus replication; HFF cells, HCMV-luciferase reporter, 72 h; stronger effect = lower value; activity change, negative = inhibition, % at 57.5 µM; 410,000 tested, 4.5% active; in the data active means activity change below about -60%; inconclusive means no clear call, values can overlap the other calls; inactive means above about -39%
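After 16 h attachment at 37C, HFF cells received test compound and HCMV-luciferase (1 PFU/cell); reporter luminescence read 72 h later, data normalized against buffer-only and known inhibitor Salinomycin.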
HCV inhibitor: inhibitors of hepatitis C virus infection; Huh7.5.1 HCVcc-Cre infection, luciferase reporter, 44 h; Potency, µM (highest dose often 41.8 µM), most hits filed as inhibitors; 340,000 tested, 3.4% active
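HCVcc-Cre virus at an moi near 0.5 was added right after compound to cells cultured 4 h from seeding (1,000 cells/well). Luciferase activity was determined 44 h later, 15 min after substrate addition at RT.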
Shiga inhibitor: inhibitors of Shiga toxin in Vero cells | Vero cells, Shiga toxin protein synthesis inhibition reporter | inhibition, % at 38.7 µM | 290,000 tested, 9.2% active; in the data active means inhibition mostly above about 28%, no sharp cut-off; inactive means mostly below about 43%
Pf growth 48h: inhibits P. falciparum growth in the first generation, 48 h; AID 504832; 310,000 tested, 5.9% active; Potency, µM (doses to about 28.7 µM), actives largely listed as inhibitors; P. falciparum luciferase growth in erythrocytes, 48 h
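Erythrocytes infected with P. falciparum carrying an integrated firefly luciferase reporter (2% hematocrit, 0.1% parasitemia final) were exposed to compounds in RPMI 1640 with 0.5% Albumax at 37 C, 5% CO2. Growth inhibition was scored as reduced luminescence.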
Pf growth 96h: P. falciparum growth inhibition at 96 hours; P. falciparum luciferase reporter growth, 96 h; Potency, µM (titrated, usually from 28.7 µM), usual class: inhibitors; 320,000 tested, 6.9% active
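96 h incubation, 37 C, 5% CO2, of luciferase-reporter P. falciparum-infected RBCs (2% hematocrit, 0.05% parasitemia final) with test compounds; endpoint luminescence.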
Cycloheximide cs: counter-screen for Shiga toxin inhibitors: cycloheximide protein synthesis inhibition. 300,000 tested, 12% active. cell reporter, cycloheximide protein synthesis inhibition counterscreen. max response, %; in the data active means max response mostly above about 13%, no sharp cut-off; inactive means mostly below about 14%; further: read at 38.3 µM for the half of the compounds with a filed dose
Large screens that a line does not name were inactive. Unless noted, the call rests on the fitted dose curve; in most records, active means well fitted inhibition curve with a large enough effect; inconclusive means small, poorly fitted or top-dose-only effect, or another doubt; inactive means no such curve, though single readings can be large or run the other way.

CC(C)(C)NC(=O)Cn1c(=O)oc2cc(S(=O)(=O)N3CCc4ccccc43)ccc21	Pf growth 96h 1.5µM (no result: Pf growth 48h)
O=C(C[C@H]1C(=O)N(CCc2ccccc2)C[C@@H]1Cc1ccccc1)Nc1ccc(Br)cc1	none (no result: HCV inhibitor, Shiga inhibitor, Pf growth 48h, Pf growth 96h, Cycloheximide cs)
COc1ccc(CNC(=O)c2ccc(CNS(=O)(=O)c3ccc(F)cc3)cc2)cc1	none (no result: HCV inhibitor, Shiga inhibitor, Pf growth 48h, Pf growth 96h, Cycloheximide cs)
COc1ccc(/C=C/C(=O)c2ccc(OC)cc2OC)c(OC)c1	HCMV inh -76, HCV inhibitor inconclusive, Pf growth 48h inconclusive, Pf growth 96h 3.7µM
Cc1ccc(NC(=S)N2CCC(c3ccc(C)cc3)C2)cc1 (centres undefined)	HCV inhibitor inconclusive, Shiga inhibitor 98, Cycloheximide cs 46
O=C(Nc1ncccc1Cl)c1ccc2c(c1)OCCO2	Shiga inhibitor 84, Cycloheximide cs 32
N#Cc1c(N)nc2c(c1-c1cccs1)CCCC2	HCMV inh inconclusive
Fc1ccc(Nc2ccnc(Nc3ccc(F)cc3)n2)cc1	HCV inhibitor inconclusive, Shiga inhibitor active, Pf growth 48h 2.33µM, Pf growth 96h inconclusive, Cycloheximide cs 72.4
Cc1cc(C)cc(N(C(=O)c2csnn2)C(C(=O)NC2CCCCC2)c2ccncc2)c1 (centres undefined)	Pf growth 96h inconclusive
COc1ccc(CCNC(=O)c2cc3c(=O)n4cccc(C)c4nc3n(CC3CCCO3)c2=N)cc1 (centres undefined)	Pf growth 48h 1.47µM, Pf growth 96h inconclusive
Cc1ccc(N(C(=O)Cc2cccs2)C(C(=O)NC2CCCC2)c2ccncc2)cc1 (centres undefined)	Pf growth 48h inconclusive, Pf growth 96h 0.93µM
Cc1cccc(NC(=O)C2CCN(S(=O)(=O)c3ccc4c(c3)OCCCO4)CC2)n1	HCMV inh -78.9, HCV inhibitor inconclusive, Pf growth 48h inconclusive, Pf growth 96h inconclusive (no result: Shiga inhibitor, Cycloheximide cs)
CCc1ccc(CNC(=O)c2cnc3sc(N4CCCCC4)nn3c2=O)cc1	none (no result: HCV inhibitor, Shiga inhibitor, Pf growth 48h, Pf growth 96h, Cycloheximide cs)
CC(NC(=O)COC(=O)c1ccccc1F)C1CC2CCC1C2 (centres undefined)	none (no result: Shiga inhibitor, Pf growth 48h, Pf growth 96h, Cycloheximide cs)
COc1cccc(C2=CC(c3ccc(N(C)C)cc3)n3nnnc3N2)c1 (centres undefined)	Shiga inhibitor 50, Cycloheximide cs 25
CC(C)C[C@H](NC(=O)N1CCCCCC1)C(=O)N[C@H](Cc1cn(C)c2ccccc12)C(=O)N[C@H](Cc1ccccn1)C(=O)O	none (no result: HCMV inh, HCV inhibitor, Pf growth 48h, Pf growth 96h)
CCOC(=O)c1ccc(NC(=O)COc2ccccc2OC)cc1	Pf growth 48h inconclusive
CCN(CC)C1CCS(=O)(=O)C1 (centres undefined)	Pf growth 96h 0.19µM
CCc1nn(C(C)C(=O)NCCN2CCCCCC2)c(=O)c2cc3occc3n12 (centres undefined)	HCV inhibitor inconclusive
Cc1ccccc1OC(=O)c1cccc(S(=O)(=O)N2CCN(C)CC2)c1	none (no result: Shiga inhibitor, Cycloheximide cs)
O=C(Nc1sc2c(c1C(=O)NCCO)CCCC2)c1ccco1	HCV inhibitor inconclusive
COc1ccc(CCN(C)C(=O)CSc2nnnn2C)cc1OC	Pf growth 96h 10.4µM
CCCCNc1nc(N(C)c2ccccc2)nc(-n2ccnc2)n1	HCV inhibitor inconclusive, Pf growth 48h 17µM
COc1ccc(N(Cc2cccs2)C(=O)COc2cccc(Cl)c2)cc1	none (no result: HCV inhibitor, Shiga inhibitor, Pf growth 48h, Pf growth 96h, Cycloheximide cs)
COc1ccccc1/C=N/NC(=O)c1cccc(OC(F)(F)C(F)F)c1	none
O=C(Nc1cccc(NC(=O)c2cncc(Br)c2)c1)c1cncc(Br)c1	HCV inhibitor inconclusive, Pf growth 48h 3.7µM, Pf growth 96h inconclusive (no result: Shiga inhibitor)
O=C(Nc1ccc(N2CCCCC2)cc1)c1cncc(Br)c1	HCV inhibitor inconclusive, Shiga inhibitor 141 (no result: Pf growth 96h)
Cc1cccc(-c2noc(CN(C(=O)COc3ccc(C(C)C)cc3)C(C)C)n2)c1	none (no result: HCV inhibitor, Shiga inhibitor, Pf growth 48h, Pf growth 96h, Cycloheximide cs)
O=C(OCc1cncs1)c1cccs1	none
COc1ccc(-c2csc(NC(=S)NC(=O)c3cccs3)n2)cc1OC	HCV inhibitor inconclusive, Pf growth 48h 12µM, Pf growth 96h inconclusive
Cc1cc(S(=O)(=O)N2CCCOC2CNC(=O)C(=O)NCCc2ccco2)ccc1F (centres undefined)	Pf growth 96h 8.3µM
Cc1nc2sc3c(c2c(=O)n1/N=C/c1cccnc1)CCCC3	HCMV inh inconclusive, HCV inhibitor inconclusive, Pf growth 48h inconclusive, Pf growth 96h inconclusive
COc1ccccc1NC(=O)CNC(=O)c1ccccc1	none (no result: Pf growth 96h)
N#Cc1ccc(NC(=O)C2=COCCO2)cc1	none (no result: Shiga inhibitor, Cycloheximide cs)
Cc1cc(C)c(S(=O)(=O)NCCS(=O)(=O)N2CCN(c3ccccc3)CC2)c(C)c1	none (no result: HCV inhibitor, Shiga inhibitor, Pf growth 48h, Pf growth 96h, Cycloheximide cs)
COc1ccc(OC)c(S(=O)(=O)Nc2c(C)n(C)n(-c3ccccc3)c2=O)c1	Pf growth 96h 14.7µM
Cc1ccc(NC(=O)c2cncc(Br)c2)c([N+](=O)[O-])c1	HCMV inh inconclusive, Shiga inhibitor 77.4, Pf growth 96h inconclusive, Cycloheximide cs 11.3
COc1ccc(CCN(C)C(=O)Cc2ccc(-c3ccccc3)cc2)cc1OC	HCMV inh -76.0, HCV inhibitor 2.51µM, Pf growth 48h inconclusive, Pf growth 96h inconclusive, Cycloheximide cs 21.5
COc1ccc(/C=N/NC(=O)c2nn(C)cc2Br)cc1CSCc1ccco1	Shiga inhibitor 38, Cycloheximide cs 31
COc1ccc(Oc2ccc(N/C=C3\CCCC3=O)cc2)cc1	HCV inhibitor inconclusive, Pf growth 48h inconclusive, Pf growth 96h inconclusive
COc1ccc(NC(=O)c2cc(S(=O)(=O)N3CCc4ccccc43)cn2C)cc1OC	HCV inhibitor inconclusive
NC(N)=NCCCC(NC(=O)c1ccccc1)C(=O)Nc1ccc([N+](=O)[O-])cc1 (centres undefined)	Pf growth 48h inconclusive, Pf growth 96h 9.28µM (no result: Shiga inhibitor, Cycloheximide cs)
NNC(=O)c1n[nH]c2c1CC(C1CCCCC1)CC2 (centres undefined)	HCV inhibitor inconclusive, Pf growth 48h inconclusive, Pf growth 96h inconclusive (no result: Shiga inhibitor, Cycloheximide cs)
COc1ccc2[nH]c(=O)c(CN(CC3CCCO3)C(=S)Nc3ccccc3)cc2c1 (centres undefined)	HCV inhibitor inconclusive
COc1ccc([C@H]2C[C@H](n3cc(-c4ccc(F)cc4)nn3)[C@@H](O)CN2CC2CCCCC2)cc1	none (no result: HCV inhibitor, Shiga inhibitor, Pf growth 48h, Pf growth 96h, Cycloheximide cs)
CC(=O)c1ccc(N2Cc3ccccc3C2=NC(=O)c2cccs2)cc1	HCV inhibitor inconclusive, Shiga inhibitor 60, Cycloheximide cs 26
Cc1c(NC(=O)CSc2ncnc3ccccc23)c(=O)n(-c2ccccc2)n1C	none
CC[C@H](C)[C@H](NC(=O)[C@H](C)NC(=O)CNC(=O)[C@H](CCCN=C(N)N)NC(=O)[C@H](C)NC(=O)[C@H](CC(C)C)NC(=O)[C@H](CCC(=O)O)NC(=O)[C@H](CC(C)C)NC(=O)[C@H](C)NC(=O)[C@@H](N)CCC(=O)O)C(=O)N[C@@H](Cc1ccccc1)C(=O)N[C@@H](CCC(N)=O)C(=O)N[C@@H](C)C(=O)O	none (no result: HCMV inh, HCV inhibitor, Pf growth 48h, Pf growth 96h)
CC(C)(C)c1cc(/C=N/NC(=O)C[n+]2ccccc2)cc(C(C)(C)C)c1O	HCV inhibitor inconclusive, Pf growth 48h inconclusive

Compound activity from PubChem.
